# PubChem BioAssay (EPA / NIEHS)
# The source made the active and inactive calls. How the source made its calls: active means hit-call score of the fitted dose curve at least 0.9, where 1 is the maximum; inactive means score below 0.9.
# Experiments:
# Details in all cases: mRNA level, 48 h; actives raise or lower the signal
# [1] = read-out: Peroxisomal acyl-coenzyme A oxidase 1 (ACOX1) gene, ACOX1 (gene 51); assay: LTEA_HepaRG_ACOX1: Life Technologies and Expression Analysis (LTEA) Assay for Peroxisomal acyl-coenzyme A oxidase 1 (ACOX1) gene using HepaRG (AID 2283467)
# Method in brief: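 HepaRG cells, plated 48 h then switched to serum-free induction medium, were exposed in duplicate for 48 h to 8-point half-log concentrations up to 100 uM in 0.5% DMSO. ACOX1 mRNA was measured by qRT-PCR, normalized to ACTB/GAPDH/POLR2A, and fitted bidirectionally versus DMSO.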
# [2] = read-out: Bcl-2 (BAD) gene, BAD (gene 572); assay: LTEA_HepaRG_BAD: Life Technologies and Expression Analysis (LTEA) Assay for Bcl-2 (BAD) gene using HepaRG (AID 2283469)
# Method in brief: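 Differentiated HepaRG cells were exposed in duplicate in 0.5% DMSO for 48 h to eight-point half-log concentrations up to 100 uM. BAD mRNA was measured by Fluidigm TaqMan qRT-PCR, normalized to ACTB, GAPDH and POLR2A, and fitted bidirectionally against DMSO.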
# [3] = read-out: Bcl-2 (BAX) gene, BAX (gene 581); assay: LTEA_HepaRG_BAX: Life Technologies and Expression Analysis (LTEA) Assay for Bcl-2 (BAX) gene using HepaRG (AID 2283470)
# Method in brief: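 Differentiated HepaRG cells exposed 48 h in serum-free induction medium, eight half-log concentrations from 100 uM, in duplicate, 0.5% DMSO vehicle. BAX mRNA by TaqMan qRT-PCR, normalised to ACTB, GAPDH and POLR2A.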
# [4] = read-out: adenosine kinase (ADK) gene, ADK (gene 132); assay: LTEA_HepaRG_ADK: Life Technologies and Expression Analysis (LTEA) Assay for adenosine kinase (ADK) gene using HepaRG (AID 2283471)
# Method in brief: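 Following 48 h exposure of HepaRG cells in 0.5% DMSO (top concentration 100 uM, duplicate wells), ADK mRNA induction or suppression was measured by qRT-PCR, normalised to ACTB/GAPDH/POLR2A, and fitted bidirectionally relative to vehicle.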
# [5] = read-out: Alpha-fetoprotein (AFP) gene, AFP (gene 174); assay: LTEA_HepaRG_AFP: Life Technologies and Expression Analysis (LTEA) Assay for Alpha-fetoprotein (AFP) gene using HepaRG (AID 2283472)
# Method in brief: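 Differentiated human HepaRG cells exposed 48 h in serum-free induction medium, 8-point half-log series from 100 uM in 0.5% DMSO, duplicate. AFP mRNA by qRT-PCR, normalized to ACTB, GAPDH, POLR2A; bidirectional fit vs DMSO.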
# [6] = read-out: BCL2L11 (gene 10018); assay: LTEA_HepaRG_BCL2L11: Life Technologies and Expression Analysis (LTEA) Assay for Bcl-2 (BCL2L11) gene using HepaRG (AID 2283473)
# Method in brief: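 Human hepatic HepaRG cultures are treated 48 h with test chemicals (maximum 100 uM, 0.5% DMSO vehicle). Expression of BCL2L11 is measured by qRT-PCR against ACTB, GAPDH and POLR2A, with activity in either direction scored relative to vehicle.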
# [7] = read-out: Apolipoprotein A-V (APOA5) gene, APOA5 (gene 116519); assay: LTEA_HepaRG_APOA5: Life Technologies and Expression Analysis (LTEA) Assay for Apolipoprotein A-V (APOA5) gene using HepaRG (AID 2283474)
# Method in brief: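 Concentration-response of APOA5 expression in HepaRG: eight half-log doses to 100 uM, 48 h, qRT-PCR normalized to ACTB/GAPDH/POLR2A, bidirectional fitting with 0.5% DMSO as baseline.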
# [8] = read-out: Apoptosis regulator Bcl-2 (Homo sapiens) (UniProt P10415); assay: LTEA_HepaRG_BCL2: Life Technologies and Expression Analysis (LTEA) Assay for Bcl-2 gene using HepaRG (AID 2283475)
# Method in brief: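 Differentiated human HepaRG cells in serum-free induction medium exposed 48 h, in duplicate, to 8-point half-log series from 100 uM in 0.5% DMSO. BCL2 mRNA by qRT-PCR (TaqMan/Fluidigm), normalized to ACTB, GAPDH, POLR2A; bidirectional fit against DMSO.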
# [9] = read-out: Caspase-3 (Homo sapiens) (UniProt P42574); assay: LTEA_HepaRG_CASP3: Life Technologies and Expression Analysis (LTEA) Assay for cysteine-aspartic acid protease (CASP3) using HepaRG (AID 2283477)
# Method in brief: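 Transcript-level assay: CASP3 mRNA in human HepaRG after 48 h treatment, eight half-log concentrations from 100 uM in 0.5% DMSO, quantified by qRT-PCR.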
# [10] = read-out: cysteine-aspartic acid protease (CASP8), CASP8 (gene 841); assay: LTEA_HepaRG_CASP8: Life Technologies and Expression Analysis (LTEA) Assay for cysteine-aspartic acid protease (CASP8) using HepaRG (AID 2283480)
# Method in brief: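 Differentiated HepaRG cells in serum-free induction medium, 48 h exposure, eight-point half-log series from 100 uM in 0.5% DMSO, duplicates. CASP8 mRNA by qRT-PCR, normalized to ACTB, GAPDH, POLR2A; bidirectional fit versus DMSO.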
# [11] = read-out: Cytochrome P450 (CYP1A2), CYP1A2 (gene 1544); assay: LTEA_HepaRG_CYP1A2: Life Technologies and Expression Analysis (LTEA) Assay for Cytochrome P450 (CYP1A2) using HepaRG (AID 2283479)
# Method in brief: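 In duplicate wells, HepaRG cultures maintained in 0.5% DMSO were treated 48 h across an 8-point, half-log series topping at 100 uM; phenobarbital (1 mM) served as induction control. Expression was read by qRT-PCR.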
# [12] = read-out: Cytochrome P450 (CYP2B6), CYP2B6 (gene 1555); assay: LTEA_HepaRG_CYP2B6: Life Technologies and Expression Analysis (LTEA) Assay for Cytochrome P450 (CYP2B6) using HepaRG (AID 2283481)
# Method in brief: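 Human HepaRG, 48 h dosing, 0.5% DMSO vehicle, top dose 100 uM. CYP2B6 transcript by qRT-PCR, housekeeping-normalized, bidirectional curve fit.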
# [13] = read-out: Cytochrome P450 2C19 (Homo sapiens) (UniProt P33261); assay: LTEA_HepaRG_CYP2C19: Life Technologies and Expression Analysis (LTEA) Assay for CYP2C19 using HepaRG (AID 2283482)
# Method in brief: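 Endpoint: CYP2C19 mRNA change, bidirectional fit vs 0.5% DMSO. Cells: HepaRG, 48 h exposure, eight-point series topping at 100 uM. Quantitation: qRT-PCR normalized to ACTB, GAPDH, POLR2A.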
# [14] = read-out: CYP2C8 (gene 1558); assay: LTEA_HepaRG_CYP2C8: Life Technologies and Expression Analysis (LTEA) Assay for CYP2C8 using HepaRG (AID 2283483)
# Method in brief: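 Differentiated HepaRG cells in serum-free induction medium exposed 48 h in duplicate to 8 half-log concentrations from 100 uM in 0.5% DMSO. CYP2C8 mRNA by qRT-PCR normalized to ACTB, GAPDH, POLR2A; bidirectional fit versus DMSO.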
# [15] = read-out: CYP2C9 (gene 1559); assay: LTEA_HepaRG_CYP2C9: Life Technologies and Expression Analysis (LTEA) Assay for CYP2C9 using HepaRG (AID 2283484)
# Method in brief: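 Differentiated human HepaRG cells in serum-free induction medium were exposed 48 h to chemicals in 8-point half-log series from 100 uM (0.5% DMSO), in duplicate. CYP2C9 mRNA was measured by qRT-PCR, normalized to ACTB/GAPDH/POLR2A, with bidirectional fitting versus DMSO.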
# [16] = read-out: CYP2E1 (gene 1571); assay: LTEA_HepaRG_CYP2E1: Life Technologies and Expression Analysis (LTEA) Assay for CYP2E1 using HepaRG (AID 2283485)
# Method in brief: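 HepaRG cells, plated 48 h, then exposed 48 h in serum-free induction medium to eight half-log concentrations from 100 uM in 0.5% DMSO, duplicate. CYP2E1 mRNA by qRT-PCR, normalized to ACTB/GAPDH/POLR2A; bidirectional fit versus DMSO.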
# [17] = read-out: CYP4A11 (gene 1579); assay: LTEA_HepaRG_CYP4A11: Life Technologies and Expression Analysis (LTEA) Assay for CYP4A11 using HepaRG (AID 2283486)
# Method in brief: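 Human hepatic HepaRG cultures receive duplicate 48 h exposures across a concentration-response series topping at 100 uM. Expression changes in CYP4A11 are measured by qRT-PCR relative to DMSO controls.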
# [18] = read-out: Bcl-2 (BID) gene, BID (gene 637); assay: LTEA_HepaRG_BID: Life Technologies and Expression Analysis (LTEA) Assay for Bcl-2 (BID) gene using HepaRG (AID 2283476)
# Method in brief: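 Gene expression by qRT-PCR in HepaRG cells after 48 h exposure, duplicate wells, eight half-log concentrations topping at 100 uM in 0.5% DMSO. Normalized to ACTB, GAPDH, POLR2A; bidirectional fitting relative to DMSO.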
# [19] = read-out: Cytochrome P450 (CYP24A1), CYP24A1 (gene 1591); assay: LTEA_HepaRG_CYP24A1: Life Technologies and Expression Analysis (LTEA) Assay for Cytochrome P450 (CYP24A1) using HepaRG (AID 2283478)
# Method in brief: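 Gene expression of CYP24A1 by TaqMan qRT-PCR in HepaRG after 48 h treatment, highest concentration 100 uM; activity fitted in both directions relative to DMSO vehicle.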
# Sequence of Apoptosis regulator Bcl-2 (Homo sapiens) (P10415 whole entry, looked up): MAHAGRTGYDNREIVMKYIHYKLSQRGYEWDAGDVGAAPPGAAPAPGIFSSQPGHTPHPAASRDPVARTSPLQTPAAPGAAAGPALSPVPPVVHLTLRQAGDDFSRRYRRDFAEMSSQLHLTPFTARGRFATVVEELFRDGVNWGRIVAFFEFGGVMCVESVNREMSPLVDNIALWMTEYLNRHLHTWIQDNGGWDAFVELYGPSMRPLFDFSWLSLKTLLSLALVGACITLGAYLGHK
# Sequence of Caspase-3 (Homo sapiens) (P42574 whole entry, looked up): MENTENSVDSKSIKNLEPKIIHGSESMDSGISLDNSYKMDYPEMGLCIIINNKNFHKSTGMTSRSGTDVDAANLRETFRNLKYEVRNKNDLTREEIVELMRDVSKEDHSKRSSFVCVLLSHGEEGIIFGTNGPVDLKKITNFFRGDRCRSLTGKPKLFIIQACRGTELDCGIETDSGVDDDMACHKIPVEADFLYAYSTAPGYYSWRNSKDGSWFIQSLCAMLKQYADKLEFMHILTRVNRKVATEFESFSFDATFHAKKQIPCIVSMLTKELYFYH
# Sequence of Cytochrome P450 2C19 (Homo sapiens) (P33261 whole entry, looked up): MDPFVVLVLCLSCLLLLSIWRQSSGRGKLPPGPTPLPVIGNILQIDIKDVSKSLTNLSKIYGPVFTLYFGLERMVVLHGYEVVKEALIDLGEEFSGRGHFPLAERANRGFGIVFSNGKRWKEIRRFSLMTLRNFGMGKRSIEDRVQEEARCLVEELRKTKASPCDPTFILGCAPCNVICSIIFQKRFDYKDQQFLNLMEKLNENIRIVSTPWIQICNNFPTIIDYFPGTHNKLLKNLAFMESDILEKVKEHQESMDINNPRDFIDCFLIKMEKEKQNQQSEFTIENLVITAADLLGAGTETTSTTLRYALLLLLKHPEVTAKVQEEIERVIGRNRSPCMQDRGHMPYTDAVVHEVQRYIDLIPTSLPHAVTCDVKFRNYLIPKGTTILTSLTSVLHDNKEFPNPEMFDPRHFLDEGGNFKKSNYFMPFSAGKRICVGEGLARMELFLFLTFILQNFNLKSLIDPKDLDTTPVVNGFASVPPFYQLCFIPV
structure (smiles),measurement,setting,value
CC(C)(C)c1cc(O)c(C(C)(C)C)cc1O,AC50,[1],77.3 µM (active)
same,outcome,[2],inactive
same,outcome,[3],inactive
same,AC50,[4],76.7 µM (active)
same,AC50,[5],77.7 µM (active)
same,outcome,[6],inactive
same,outcome,[7],inactive
same,outcome,[8],inactive
same,AC50,[9],79.4 µM (active)
same,AC50,[10],81.1 µM (active)
Cc1ccc(Cl)cc1,outcome,[1],inactive
same,outcome,[2],inactive
same,outcome,[3],inactive
same,outcome,[4],inactive
same,outcome,[5],inactive
same,outcome,[6],inactive
same,outcome,[7],inactive
same,outcome,[8],inactive
same,outcome,[9],inactive
same,outcome,[11],inactive
same,outcome,[10],inactive
same,outcome,[12],inactive
same,outcome,[13],inactive
same,outcome,[14],inactive
same,outcome,[15],inactive
same,outcome,[16],inactive
same,outcome,[17],inactive
Cc1ccc(C)c(C)c1,outcome,[1],inactive
same,outcome,[2],inactive
same,outcome,[3],inactive
same,outcome,[4],inactive
same,outcome,[5],inactive
same,outcome,[6],inactive
same,outcome,[7],inactive
same,outcome,[8],inactive
same,outcome,[18],inactive
same,outcome,[9],inactive
same,outcome,[11],inactive
same,outcome,[10],inactive
same,outcome,[13],inactive
same,outcome,[14],inactive
same,outcome,[15],inactive
same,outcome,[16],inactive
same,outcome,[17],inactive
Nc1ccc(S(=O)(=O)c2ccc(N)cc2)cc1,outcome,[1],inactive
same,outcome,[2],inactive
same,outcome,[3],inactive
same,outcome,[4],inactive
same,outcome,[5],inactive
same,outcome,[6],inactive
same,outcome,[7],inactive
same,outcome,[8],inactive
same,outcome,[18],inactive
same,outcome,[9],inactive
same,outcome,[11],inactive
same,outcome,[10],inactive
same,outcome,[14],inactive
same,outcome,[15],inactive
same,AC50,[16],5.9 µM (active)
same,outcome,[17],inactive
CCCCOC(=O)CCCCCCCCC(=O)OCCCC,outcome,[1],inactive
same,outcome,[2],inactive
same,outcome,[3],inactive
same,outcome,[4],inactive
same,outcome,[5],inactive
same,outcome,[6],inactive
same,outcome,[7],inactive
same,outcome,[8],inactive
same,outcome,[18],inactive
same,outcome,[9],inactive
same,outcome,[11],inactive
same,outcome,[10],inactive
same,outcome,[13],inactive
same,outcome,[14],inactive
same,outcome,[15],inactive
same,outcome,[16],inactive
same,outcome,[17],inactive
Cc1cccc(C)c1O,outcome,[1],inactive
same,outcome,[2],inactive
same,outcome,[3],inactive
same,outcome,[4],inactive
same,outcome,[5],inactive
same,outcome,[6],inactive
same,outcome,[7],inactive
same,outcome,[8],inactive
same,outcome,[9],inactive
same,outcome,[11],inactive
same,outcome,[10],inactive
same,outcome,[13],inactive
same,outcome,[14],inactive
same,outcome,[15],inactive
same,outcome,[16],inactive
same,outcome,[17],inactive
CC(=O)OC/C=C(\C)CCC=C(C)C,outcome,[1],inactive
same,outcome,[2],inactive
same,outcome,[3],inactive
same,outcome,[4],inactive
same,outcome,[5],inactive
same,outcome,[6],inactive
same,outcome,[7],inactive
same,outcome,[8],inactive
same,outcome,[9],inactive
same,outcome,[11],inactive
same,outcome,[10],inactive
same,outcome,[12],inactive
same,outcome,[13],inactive
same,outcome,[14],inactive
same,outcome,[15],inactive
same,outcome,[16],inactive
same,outcome,[17],inactive
Cc1c(C(=O)O)c(O)cc2c1C(=O)c1c(O)c([C@@H]3O[C@H](CO)[C@@H](O)[C@H](O)[C@H]3O)c(O)c(O)c1C2=O,outcome,[1],inactive
same,outcome,[2],inactive
same,outcome,[3],inactive
same,outcome,[4],inactive
same,outcome,[5],inactive
same,outcome,[6],inactive
same,outcome,[7],inactive
same,outcome,[8],inactive
same,outcome,[9],inactive
same,outcome,[19],inactive
same,outcome,[11],inactive
same,outcome,[10],inactive
same,outcome,[13],inactive
same,outcome,[14],inactive
same,outcome,[15],inactive
same,outcome,[16],inactive
same,outcome,[17],inactive
